Only some compounds are listed: those with a hit (about 21% of all), similar ones and a draw of the others.
Pf growth 48h: Primary qHTS for delayed death inhibitors of the malarial parasite plastid, 48 hour incubation. Potency, µM (series often up to 28.7 µM), for inactives: at the top dose activity change, negative = inhibition, hits mostly inhibitors. 310,000 tested, 5.9% active. AID 504832, 2011. P. falciparum luciferase growth in erythrocytes, 48 h; also: potency is read from the fitted curve at half-maximal effect; % is scaled to controls: 0 for no effect and ±100 for the full control effect
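Erythrocytes infected with P. falciparum carrying an integrated firefly luciferase reporter (2% hematocrit, 0.1% parasitemia final) were exposed to compounds in RPMI 1640 with 0.5% Albumax at 37 C, 5% CO2. Growth inhibition was scored as reduced luminescence.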
CHX counter: Cycloheximide Counterscreen for Small Molecule Inhibitors of Shiga Toxin | AID 2314, 2010 | 300,000 tested, 12% active | cell reporter, cycloheximide protein synthesis inhibition counterscreen | max response, %; in the data active = max response mostly above about 13%, no sharp cut-off; inactive = mostly below about 14%; also: read at 38.3 µM for the half of the compounds with a filed dose; 0% is about no effect
SARS PLP yeast: qHTS of Yeast-based Assay for SARS-CoV PLP. S. cerevisiae expressing SARS-CoV PLpro, growth rescue. Potency, µM (series often up to 32.9 µM), for the others: top-dose activity, positive = growth rescue, hits mostly activators. 330,000 tested, 0.19% active. AID 485353, 2010; calls by dose curve; also: potency is read from the fitted curve at half-maximal effect; 0% is about no effect; nearly all actives have a fitted effect of over 55% in size
Shiga inhibitor: A qHTS for Small Molecule Inhibitors of Shiga Toxin; inhibition, % at 38.7 µM; 290,000 tested, 9.2% active; Vero cells, Shiga toxin protein synthesis inhibition reporter; in the data active = inhibition mostly above about 28%, no sharp cut-off; inactive = mostly below about 43%; also: 0% is about no effect
Pf growth 96h: Primary qHTS for delayed death inhibitors of the malarial parasite plastid, 96 hour incubation. Potency, µM (top dose mostly 28.7 µM), for the others: at the top dose activity change, negative = inhibition, usual class: inhibitors. P. falciparum luciferase reporter growth, 96 h. 320,000 tested, 6.9% active; also: potency is read from the fitted curve at half-maximal effect; % is scaled to controls: 0 for no effect and ±100 for the full control effect
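P. falciparum expressing integrated firefly luciferase grown in erythrocytes (2% hematocrit, 0.05% parasitemia final) with compounds for 96 hours at 37 C, 5% CO2. Growth inhibition read as loss of luminescence after adding luciferase detection reagent.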
NS1 inh: qHTS Assay for Inhibitors of Influenza NS1 Protein Function; 270,000 tested, 0.4% active; Potency, µM (highest dose often 46.1 µM), inactives show top-dose activity, positive = more growth; calls by dose curve; also: potency is read from the fitted curve at half-maximal effect; actives are rising curves; nearly all actives have a fitted effect of over 50% in size
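Compounds were scored for reversing the slow growth caused by influenza A NS1 in S. cerevisiae, measured by optical density at 600 nm. Assay medium contained 2% galactose at pH 6.0; NS1-free yeast of the same strain were the positive control.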
* marks the source's active call; other numbers are inactive results; ? = inconclusive; nt = no result shown; [ ] = another dose, or the depositor's remark. Unless noted, calls follow the shape of the dose curve; as a rule, active = well fitted inhibition curve with a large enough effect; inconclusive = small, poorly fitted or top-dose-only effect, or another doubt; inactive = no such curve, though single readings can be large or run the other way.

SMILES | Pf growth 48h | CHX counter | SARS PLP yeast | Shiga inhibitor | Pf growth 96h | NS1 inh
NC(=NCc1ccco1)NC(=O)c1ccccc1 | 46% | 27* | -4% | 21* | 6% | 0%
O=C(CCCc1ccccc1)NCCc1ccc(F)cc1 | -12% | 29* | 8% | 92* | 8% | -29%
O=C(CCCN1C(=O)C(c2ccccc2)Oc2cccnc21)NCc1ccccc1F (configuration not stated) | ? | 10 | 29% | 7 | 2.1µM* | 5%
CCC(C(=O)NCCCN1CCCCCC1)n1nc(C)c2sc3ccccc3c2c1=O (configuration not stated) | -9% | -4 | 6% | -10 | -1% | 0%
O=c1c(O)c(-c2ccc(O[C@@H]3O[C@H](CO)[C@@H](O)[C@H](O)[C@H]3O)c(O)c2)oc2cc(O)cc(O)c12 | nt | -3 | nt | 8 | nt | nt
O=C(NNC(=O)c1ccccc1[N+](=O)[O-])c1ccc(NS(=O)(=O)c2cccs2)cc1 | 12% | -3 | 27% | 15 | 39% | 11%
COc1ccccc1N1CCN(CC(=O)c2c(C)n(C)c3ccccc23)CC1 | ? | -1 | 7% | 3 | ? | 3%
Cc1ccc(C)c(OCCC(=O)OCC(=O)Nc2ccc(N3CCOCC3)cc2)c1 | 56% | nt | -4% | nt | 65% | nt
CS(=O)(=O)N1CCCC(C(=O)NCc2cccs2)C1 (configuration not stated) | -4% | -1 | 5% | 16 | 5.9µM* | -4%
COc1ccc(-c2nnn(CC(=O)NCCc3c[nH]c4ccccc34)n2)cc1OC | -7% | -1 | -5% | -5 | 37% | 12%
COC(=O)c1ccc(COc2ccccc2OC)o1 | 29% | 12 | 1% | 23 | 21% | -2%
CCOC(=O)c1sc(=NC(=O)c2ccccc2Br)n(C)c1C | 107% | 30* | 3% | 87* | 39% | 16%
O=S1(=O)CCN(C(CCO)c2cccc(C(F)(F)F)c2)CC1 (configuration not stated) | ? | 6 | 1% | 11 | -15% | nt
COc1ccc(/C=C(\C#N)C(=O)OCCNC(=O)c2ccncc2)cc1 | 10% | 1 | -1% | -12 | 6% | -3%
Cc1cc(C)n(-c2ncc(C#N)cn2)n1 | 15% | 2 | 1% | -5 | 36% | 3%
CCN(CC(=O)Nc1c(F)cccc1F)C(=O)c1csc2c1CCCC2 | 2% | nt | -2% | nt | 2% | nt
Clc1ccc(-c2ccnc(-n3cccc3)n2)s1 | 5% | 8 | -1% | 16 | 15% | 6%
Cc1nnc(SCC(=O)NC2CC2)s1 | -1% | -6 | 1% | -5 | 13µM* | 13%
CCOc1ccc(N2CC(C(=O)Nc3nnc(Cc4ccc(OC)cc4)s3)CC2=O)cc1 (configuration not stated) | -82% | 5 | -2% | -3 | -4% | -2%
C=CCN(Cc1nc(-c2ccccc2)no1)C(=O)c1ccco1 | -3% | 9 | 3% | 11 | 11% | 8%
c1ccc(-n2ncc3c(NC4CCCCCC4)ncnc32)cc1 | 130% | 45* | -3% | 62* | 67% | -6%
COc1cc(C(=O)NCCc2ccc(S(=O)(=O)N3CCCC3)cc2)cc(OC)c1OC | ? | 1 | 1% | 19 | 41% | -4%
Cc1noc(-c2ccc(C(F)(F)F)cc2)c1NC(=O)Nc1ccc(Cl)cc1 | 2.6µM* | -1 | -5% | 16 | 2.6µM* | -34%
Cc1ccccc1C(=O)NNC(=O)c1ccc(Br)cc1 | 161% | 42* | -2% | 84* | -14% | nt
c1coc(C2Nc3ccccc3-c3nc4ccccc4n32)c1 (configuration not stated) | 72% | 31* | -9% | 63* | 23% | -74%
SMILES | Pf growth 48h | CHX counter | SARS PLP yeast | Shiga inhibitor | Pf growth 96h | NS1 inh
Cc1cc(C(=O)CSc2nnc(-c3cccnc3)n2-c2ccccc2F)c(C)n1C | ? | -1 | 2% | -5 | 193%[5.75 µM] | ?
CN(C)c1ccc(/C=N/NC(=O)c2ccco2)cc1 | 80% | 41* | -35% | 73 | 481% | -16%
Cn1c(SCC(=O)NCc2cccs2)nnc1-c1ccc(O)cc1 | 3% | -2 | -1% | -10 | 0% | 10%
O=C(NNC(=O)c1cc(Cl)ccc1O)c1cccs1 | 63% | 29* | 1% | 49* | ? | 8%
CNC(=O)c1csc(-c2ccc(Cl)cc2)n1 | 32% | 38* | -2% | 47* | 2% | -3%
O=C(NNC(=S)NCC1CCCO1)c1cc(Br)ccc1Cl (configuration not stated) | ? | 6 | 9% | -7 | 5% | 18%
O=C(Nc1ccccc1-c1ccccc1)c1cccc([N+](=O)[O-])c1 | ? | 31* | -14% | 122* | 9.3µM* | -7%
CC(=O)c1c(C)[nH]c(C(=O)Nc2cccc(C)n2)c1C | 128% | 30* | -2% | 59* | 249% | -12%
CC(=O)c1cc2c(cc1NC(=O)CSc1nc3ccccc3[nH]1)OCO2 | -8% | -1 | 18% | -19 | -20% | -12%
O=C(N/N=C/C1CC2CCC1C2)c1ccc2c(c1)OCO2 (configuration not stated) | 14% | 41* | 9% | 39* | 18% | -29%
O=C(/C=C/c1ccccc1)NC(=S)NNC(=O)c1ccco1 | 31% | 20* | 12% | 65* | 3% | -25%
Cc1ccc(CNC(=O)CSc2nc3ccsc3c(=O)n2Cc2ccc(C(=O)O)cc2)cc1 | -5% | -4 | 1% | -25 | ? | nt
COc1ccc(C(=O)Nc2cc(OC)c(Cl)cc2Cl)cc1 | 100% | 17 | -1% | 29 | 84% | nt
COc1ccc(Cl)cc1NC(=O)C/C(C)=N/NC(=O)c1ccc(O)cc1 | 12% | 31* | -8% | 68* | ? | 21%
Cc1ccc(S(=O)(=O)NCC(=O)OCC(=O)c2cccs2)cc1 | -2% | 4 | -1% | -14 | 13µM* | 3%
Cc1ccc(C(=O)Nc2ccc(C(F)(F)F)n(C)c2=O)cc1 | 264% | 45* | 1% | 87* | 154% | 2%
CSc1nnc(N2C(=O)C(O)=C(C(=O)c3ccco3)C2c2cccc(Cl)c2)s1 (configuration not stated) | 1% | 34* | -1% | 22 | 6% | 0%
